# Test results published in the supplement of paper PMC12282887.
# ± gives the standard deviation of the averaged measurements.
# System: E. coli BW25113 marRABp lux reporter
# Experiment: promoter activity interaction Z-score (Lux/OD deviation from empty-vector control); higher = stronger promoter induction by the compound
# Experimental: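 E. coli BW25113 (wild type or ΔmarA/ΔsoxS/Δrob) carrying pTU175 luxCDABE promoter reporters was grown in LB in 384-well plates at 37°C with each of 94 compounds at 4 two-fold concentrations, in biological duplicates. Luminescence and OD600 were read every 30 min for 12 h and integrated as AUC over 8 h (0-8 h WT, 1-9 h mutants). Lux AUC was divided by OD AUC; the interaction score is the residual of a Huber robust fit of each promoter against the empty-vector control, then Z-transformed per promoter.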
compound,measurement,setting,value
CCC[C@@H]1C[C@@H](C(=O)N[C@@H]([C@H]2O[C@H](SC)[C@H](O)[C@@H](O)[C@H]2O)[C@H](C)Cl)N(C)C1 [Clindamycin],promoter activity interaction Z-score,"0.26 µg/ml, genetic background: wild type",0.333 ± 0.029
same,promoter activity interaction Z-score,"0.26 µg/ml, genetic background: ΔmarA",0.0595 ± 0.25
same,promoter activity interaction Z-score,"0.26 µg/ml, genetic background: Δrob",0.168 ± 0.043
same,promoter activity interaction Z-score,"0.26 µg/ml, genetic background: ΔsoxS",0.145 ± 0.068
same,promoter activity interaction Z-score,"0.52 µg/ml, genetic background: wild type",-0.369 ± 0.4
same,promoter activity interaction Z-score,"0.52 µg/ml, genetic background: ΔmarA",0.0444 ± 0.093
same,promoter activity interaction Z-score,"0.52 µg/ml, genetic background: Δrob",0.0402 ± 0.096
same,promoter activity interaction Z-score,"0.52 µg/ml, genetic background: ΔsoxS",0.279 ± 0.051
same,promoter activity interaction Z-score,"1 µg/ml, genetic background: wild type",0.363 ± 0.56
same,promoter activity interaction Z-score,"1 µg/ml, genetic background: ΔmarA",-0.225 ± 0.051
same,promoter activity interaction Z-score,"1 µg/ml, genetic background: Δrob",0.279 ± 0.32
same,promoter activity interaction Z-score,"1 µg/ml, genetic background: ΔsoxS",0.414 ± 0.023
same,promoter activity interaction Z-score,"2.1 µg/ml, genetic background: wild type",0.13 ± 0.11
same,promoter activity interaction Z-score,"2.1 µg/ml, genetic background: ΔmarA",-0.108 ± 0.33
same,promoter activity interaction Z-score,"2.1 µg/ml, genetic background: Δrob",0.449 ± 0.032
same,promoter activity interaction Z-score,"2.1 µg/ml, genetic background: ΔsoxS",0.869 ± 0.17
CC[C@H]1OC(=O)[C@H](C)[C@@H](O[C@H]2C[C@@](C)(OC)[C@@H](O)[C@H](C)O2)[C@H](C)[C@@H](O[C@@H]2O[C@H](C)C[C@H](N(C)C)[C@H]2O)[C@](C)(O)C[C@@H](C)C(=O)[C@H](C)[C@@H](O)[C@]1(C)O [Erythromycin],promoter activity interaction Z-score,"1.8 µg/ml, genetic background: wild type",0.316 ± 0.064
same,promoter activity interaction Z-score,"1.8 µg/ml, genetic background: ΔmarA",0.0943 ± 0.048
same,promoter activity interaction Z-score,"1.8 µg/ml, genetic background: Δrob",0.109 ± 0.022
same,promoter activity interaction Z-score,"1.8 µg/ml, genetic background: ΔsoxS",0.268 ± 0.14
same,promoter activity interaction Z-score,"3.7 µg/ml, genetic background: wild type",0.459 ± 0.1
same,promoter activity interaction Z-score,"3.7 µg/ml, genetic background: ΔmarA",0.54 ± 0.35
same,promoter activity interaction Z-score,"3.7 µg/ml, genetic background: Δrob",0.617 ± 0.38
same,promoter activity interaction Z-score,"3.7 µg/ml, genetic background: ΔsoxS",0.806 ± 0.22
same,promoter activity interaction Z-score,"7.3 µg/ml, genetic background: wild type",1.87 ± 0.21
same,promoter activity interaction Z-score,"7.3 µg/ml, genetic background: ΔmarA",1.31 ± 0.22
same,promoter activity interaction Z-score,"7.3 µg/ml, genetic background: Δrob",1.34 ± 0.3
same,promoter activity interaction Z-score,"7.3 µg/ml, genetic background: ΔsoxS",1.3 ± 0.3
same,promoter activity interaction Z-score,"14.7 µg/ml, genetic background: wild type",2.2 ± 0.17
same,promoter activity interaction Z-score,"14.7 µg/ml, genetic background: ΔmarA",2.59
COc1ccc2cc3[n+](cc2c1OC)CCc1cc2c(cc1-3)OCO2 [Berberine],promoter activity interaction Z-score,"21 µg/ml, genetic background: wild type",-0.142 ± 0.16
same,promoter activity interaction Z-score,"21 µg/ml, genetic background: ΔmarA",-0.0869 ± 0.24
same,promoter activity interaction Z-score,"21 µg/ml, genetic background: Δrob",-0.003 ± 0.15
same,promoter activity interaction Z-score,"21 µg/ml, genetic background: ΔsoxS",0.0721 ± 0.0037
same,promoter activity interaction Z-score,"42 µg/ml, genetic background: wild type",-0.183 ± 0.049
same,promoter activity interaction Z-score,"42 µg/ml, genetic background: ΔmarA",-0.0953 ± 0.12
same,promoter activity interaction Z-score,"42 µg/ml, genetic background: Δrob",-0.278 ± 0.1
same,promoter activity interaction Z-score,"42 µg/ml, genetic background: ΔsoxS",-0.0367 ± 0.026
same,promoter activity interaction Z-score,"84.1 µg/ml, genetic background: wild type",-0.286 ± 0.35
same,promoter activity interaction Z-score,"84.1 µg/ml, genetic background: ΔmarA",0.056 ± 0.18
same,promoter activity interaction Z-score,"84.1 µg/ml, genetic background: Δrob",-0.324 ± 0.01
same,promoter activity interaction Z-score,"84.1 µg/ml, genetic background: ΔsoxS",-0.135 ± 0.015
same,promoter activity interaction Z-score,"168.2 µg/ml, genetic background: wild type",-0.373 ± 0.17
same,promoter activity interaction Z-score,"168.2 µg/ml, genetic background: ΔmarA",-0.165 ± 0.027
same,promoter activity interaction Z-score,"168.2 µg/ml, genetic background: Δrob",-0.287 ± 0.045
same,promoter activity interaction Z-score,"168.2 µg/ml, genetic background: ΔsoxS",-0.015 ± 0.094
